In PubChem BioAssay (NCI):
About 83,000 compounds went through this panel and 20% of them were active in at least one assay; those are over-represented in the sample as a whole.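 Compound tested at a single concentration for 48 hours in 96-well plates; a percent growth value below 10 was scored as active.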 Unmarked numbers belong to inactive results. Active and inactive are the calls of the source.

These compounds were tested on HOP-62 NSCLC (assay: NCI-60 one-dose screen, 48 h (100 = growth as untreated, 0 = no growth, -100 = all killed)). Conditions: 10 µM unless noted.
Experimental: Growth inhibition of the HOP-62 human Non-Small Cell Lung tumor cell line is measured as a screen for anti-cancer activity. Cells are grown in 96 well plates and exposed to the test compound for 48 hours. Compounds are tested at a single concentration, which is 10^-5 M for most compounds. The reported endpoint is percent growth (GI% or GIPRCNT), where numbers from 0 - 100% represent growth inhibition, and numbers from -100% - 0 represent cell death. For example, a value of 40 represents 60% growth inhibition. A value of 0 means no net growth occurred over the course of the experiment. A value of -40 indicates 40% of cells at the beginning of the experiment died by the end of the experiment. A value of -100 means all cells are dead at the end of the experiment.
NCI-60 Human Tumor Cell Lines Screen was performed using the standard one-dose NCI protocol, which is described in more detail at https://dtp.cancer.gov/discovery_development/nci-60/default.htm.
Compounds with GIPRCNT values below 10 were considered active. Activity score was based on GIPRCNT using the following formula: […]
Score is 0 for GIPRCNT values of 100 or above, 50 for GIPRCNT values of 0, and 100 for GIPRCNT values of -100.

Row | Compound | growth
1 | NS(=O)(=O)c1ccc(-n2cc(-c3cccc(NC(=O)c4cc(N5CCOCC5)cc(C(F)(F)F)c4)c3)nn2)cc1 | 12.9%
2 | O=C(Nc1ccccc1)N1CCN(c2cc(-c3cn(-c4ccccc4)nc3-c3cccc(O)c3)ccn2)CC1 | 80.8%
3 | CC1CN(c2oc(-c3ccc([N+](=O)[O-])cc3)nc2C#N)CC(C)O1 (stereo not given) | 98.9%
4 | O=C(C1=CNC(=S)NC1c1ccc(O)cc1)c1cc2ccccc2oc1=O (stereo not given) | 91.4%
5 | CCN(CC)C(=O)N/C(N)=N/c1nc2ccccc2s1 | 68.9%
6 | O=C(COc1ccc(NC(=O)Nc2ccc(Cl)cc2)cc1)N/N=C/c1ccccc1 | -84.6% (active)
7 | COc1cc2c(c(OC)c1OC)C(=O)CC(c1cccc(NC(=O)c3cc(NC(=O)[C@H](CO)NC(=O)OC(C)(C)C)ccc3Cl)c1)O2 (stereo not given in full) | 50.3%
8 | COc1ccc2cc([C@H](C)C(=O)N/N=C/c3ccc(Br)cc3)ccc2c1 | 90.1%
9 | CC(=O)OC[C@@]1(C)C2CC[C@]3(C)C(CC=C4C5CC(C)(C)CC[C@]5(C(=O)Nc5ccc(Br)cc5)CC[C@]43C)[C@@]2(C)C[C@@H](OC(C)=O)[C@@H]1OC(C)=O (stereo not given in full) | 38.5%
10 | Cc1ccccc1[C@H]1C(C(=O)c2ccc(Cl)cc2)C2(N[C@@H]1c1ccccc1)C(=O)Nc1ccc(Cl)cc12 (stereo not given in full) | -63.7% (active)
11 | CCCCCCCCOc1cccc(S(=O)(=O)Nc2ccc(C)cc2C(=O)O)c1 | 99.8%
12 | Cn1cc(-c2cc(N)n3nc(-c4cn(C)c5ncccc45)cc3n2)c2cccnc21 | 86.1%
13 | CCCCSc1nc(Nc2ccc(C(C)=O)cc2)c(C#N)c(-c2ccc(OC)cc2)n1 | 73.9%
14 | CC1=C(C(=O)c2ccccc2)C(c2cccc3ccccc23)n2c(nc3ccccc32)N1 (stereo not given) | 40.4%
15 | COc1ccc(C(=O)/C=C/c2cccnc2)cc1S(N)(=O)=O | 27.5%
16 | COc1ccc2nc(Nc3cccc(NC(=O)c4ccc(CN5CCCN(C)CC5)c(C(F)(F)F)c4)c3)ccc2c1 | -47.3% (active)
17 | S=C(Nc1ccccc1)Nc1ccc(OCc2nc3ccccc3[nH]2)cc1 | 43.6%
18 | C#C[C@]1(O)CC[C@H]2[C@@H]3CC=C4c5sc(-c6ccc([N+](=O)[O-])cc6)nc5CC[C@]4(C)[C@H]3CC[C@@]21C | 23.5%
19 | CC(=O)Nc1cccc(Nc2nc(NCc3ccccc3)c3ccccc3n2)c1 | -90.8% (active)
20 | CC12CC[C@@H]3[C@]4(C)COC(c5cn[nH]c5-c5cccc(Cl)c5)O[C@@H]4CC[C@@]3(C)[C@@H]1CC(C1=CCOC1=O)O2 (stereo not given in full) | 74.6%

Row | Compound | growth
21 | CN(C)c1ccnc(CNCCSC2(c3ccccc3)c3ccccc3C=Cc3ccccc32)c1 | 9.26% (active)
22 | COc1c(F)ccc(C(=O)Nc2ccc3nc(NC(=O)C4CCCN(S(=O)(=O)c5ccc(C#N)cc5)C4)sc3c2)c1F (stereo not given) | 104%
23 | COc1cc(C2CC(c3ccc(S(=O)(=O)NCCNc4nc(Nc5ccc(F)cc5)nc(N(C)C)n4)cc3)=Nc3c(N)nc(N)nc3N2)cc(OC)c1OC (stereo not given) | 94.3%
24 | O=C(c1ccc(OCCN2CCOCC2)cc1)C1[C@H](c2ccc(Cl)cc2)[C@@H](c2ccccc2)NC12C(=O)Nc1ccc(Cl)cc12 (stereo not given in full) | 67.7%
25 | N/C(=N\c1nc2ccccc2s1)NC(=O)Nc1ccccc1Br | -19.3% (active)
26 | Cn1cc(-c2cc(N)n3nc(-c4cn(C)c5ncc(Br)cc45)cc3n2)c2cc(Br)cnc21 | 48.3%
27 | CNS(=O)(=O)c1ccc(Nc2ccc(C(F)(F)F)cc2)c(-c2cn(C)cn2)c1 | 95.3%
28 | C#CCOc1ccc(/C=N/Nc2nc(-c3cc4cc(OC)ccc4oc3=O)cs2)cc1OC | 71.9%
29 | Cc1cc2nc3c4ccccc4n(CCNCCN(C)C)c3nc2cc1C | 45.3%
30 | CN1CCc2c(sc3ncnc(N/N=C/c4ccc(Cl)cc4Cl)c23)C1 | 27.1%
31 | O=C(COc1ccc(NC(=O)Nc2ccc(Cl)c(Cl)c2)cc1)N=Nc1c(O)[nH]c2ccc(Cl)cc12 | -61.3% (active)
32 | O=C(O)c1ccc(-c2ccc(/C=N/NC(=O)c3[nH]c4ccc(Br)cc4c3-c3ccccc3)s2)cc1 | 28.5%
33 | O=C(c1ccc(OCCN2CCOCC2)cc1)C1[C@H](c2ccc(Cl)cc2)[C@@H](c2ccccc2)NC12C(=O)Nc1ccc(Br)cc12 (stereo not given in full) | 60.6%
34 | C=C1CC[C@@H]2[C@]3(C)COC(c4cn[nH]c4-c4ccc(OC)cc4)O[C@@H]3CC[C@@]2(C)[C@@H]1C/C=C1/C(=O)OCC1O (stereo not given in full) | -56.9% (active)
35 | COc1cc2oc(-c3cccc(C(=O)Nc4cccc([N+](=O)[O-])c4)c3)cc(=O)c2c(OC)c1OC | -13.4% (active)
36 | N/C(=N\c1nc2ccccc2s1)NC(=O)Nc1ccc(Cl)cc1Cl | -77% (active)
37 | Cc1cccc(Nc2nc3ccccc3nc2/C=C/c2ccc(F)cc2)c1 | 99.7%
38 | C#CCOc1ccc(/C=N/Nc2nc(-c3ccc(Cl)cc3)cs2)cc1OC | 84.7%
39 | Cc1sc2c(c1C)C(c1ccc(Cl)cc1)=N[C@@H](CC(=O)NCCCCCNC(=O)COc1ccc(C3CCC(=O)NC3=O)cc1)c1nnc(C)n1-2 (stereo not given in full) | 16%
40 | CCCCCCCCc1ccc(S(=O)(=O)Nc2ccc(CC)cc2C(=O)O)cc1 | 99.6%
